Most compounds without a hit are left out; they make up all but 14% or so of the library.
FBPA Giardia inh – Giardia lamblia aldolase inhibition. A8B2U2. purified Giardia FBPA. Potency, µM (highest dose often 59.6 µM), actives largely listed as inhibitors. 0.71% of 290,000 active. AID 2451; note: nearly all actives have a fitted effect of over 55% in size
Target sequence (A8B2U2 whole entry, looked up): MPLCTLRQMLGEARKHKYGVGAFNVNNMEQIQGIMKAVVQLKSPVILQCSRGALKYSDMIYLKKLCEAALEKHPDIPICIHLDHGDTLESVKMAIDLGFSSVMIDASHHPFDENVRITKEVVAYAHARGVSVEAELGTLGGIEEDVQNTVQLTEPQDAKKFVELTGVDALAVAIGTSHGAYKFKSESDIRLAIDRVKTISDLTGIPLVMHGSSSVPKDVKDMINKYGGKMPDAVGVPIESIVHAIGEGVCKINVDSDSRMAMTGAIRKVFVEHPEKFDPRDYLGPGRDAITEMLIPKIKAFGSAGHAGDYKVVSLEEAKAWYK
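40 nM FBPA preincubated 10 min at RT with compound (up to 57.5 uM final), then substrate plus GAPDH/TPI/NAD/arsenate coupling and diaphorase/resazurin added. Fluorescence read after 20 min at RT, 525/598 nm.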
Pf growth 96h – P. falciparum growth inhibition at 96 hour, primary screen for plastid delayed-death inhibitors | AID 504834 | P. falciparum luciferase reporter growth, 96 h | Potency, µM (series often up to 28.7 µM), usual class: inhibitors | 6.9% of 320,000 active
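Cell-based qHTS: luciferase-tagged P. falciparum in erythrocytes (2% hematocrit, 0.05% parasitemia final) incubated with compounds for 96 hours, 37 C, 5% CO2; luciferase detection reagent then added and luminescence measured.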
Sm TGR inh – S. mansoni TGR enzyme inhibition; purified TGR, DTNB reduction, TNB absorbance 405 nm; Potency, µM (top dose mostly 114 µM), usual class: inhibitors; 3% of 360,000 active; AID 485364; note: nearly all actives have a fitted effect of over 60% in size
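First, TGR (20 nM dispensed) and NADPH were mixed with compound. Second, a 15 min room-temperature incubation followed. Third, further NADPH and then DTNB were added to start the reaction. Finally, TNB absorbance was monitored kinetically.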
Pf growth 48h – P. falciparum growth inhibition at 48 hours (one generation); Potency, µM (doses to about 28.7 µM), usual class: inhibitors; AID 504832; 5.9% of 310,000 active; P. falciparum luciferase growth in erythrocytes, 48 h
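Cell-based growth assay: transgenic P. falciparum expressing firefly luciferase, cultured in red cells within RPMI 1640 containing 0.5% w/v Albumax, 24 mM bicarbonate and gentamycin. A drop in luciferase activity indicates inhibition.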
HCMV antiviral – inhibitors of human cytomegalovirus. activity change, negative = inhibition, % at 57.5 µM. 4.5% of 410,000 active. AID 1259415. HFF cells, HCMV-luciferase reporter, 72 h; hits give low values; in the data active = activity change below about -60%; inconclusive = no clear call, values can overlap the other calls; inactive = above about -39%
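Two compound doses tested in HFFs infected with HCMV-luciferase, MOI 1 PFU/cell, 72 h at 37C. Lysate luminescence read with OneGlo; data normalized against buffer-only and 10uM Salinomycin inhibitor controls.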
A number is an active result; – = inactive; ? = inconclusive; · = not tested or not shown; [ ] = dose if it differs, or a comment. Unless noted, calls come from the whole dose curve; as a rule, active = well fitted curve in the direction sought with a large enough effect; inconclusive = small, poorly fitted or top-dose-only effect, or another doubt; inactive = no such curve, though single readings can be large; an effect the other way counts as inactive or inconclusive.

SMILES | FBPA Giardia inh | Pf growth 96h | Sm TGR inh | Pf growth 48h | HCMV antiviral
CCC1=Nc2cc(C(=O)NCc3ccco3)ccc2Sc2ccc(C)cc21 | – | – | – | 1.3µM | -75
O=C(NCCCN1CCOCC1)c1cc(-c2ccc(Cl)c(Cl)c2)on1 | – | – | – | ? | –
CC(=O)N1CCN(C(=O)c2cc(C)oc2C)CC1 | · | · | · | · | –
O=c1oc2c3c4c(cc2c2c1CCC2)OCCN4CCC3 | – | · | – | – | -67.8
COc1ccc(C2c3c(-c4ccccc4O)n[nH]c3C(=O)N2CCc2ccc(OC)c(OC)c2)cc1 (centres undefined) | – | – | – | 7.38µM | –
COc1ccc(C(=O)NNC(=S)NC(=O)/C=C/c2cccs2)cc1 | – | – | – | – | –
COC(=O)C1=C(C)NC(=O)/C1=C\c1ccco1 | – | – | 25.1µM | – | –
CCOC(=O)C1=C(C)N(c2ccc(C)c(C)c2)C(=O)/C1=C\c1ccco1 | – | ? | – | – | –
CC1(C)Cc2c(C#N)c(N)n(-c3ccccc3)c(=S)c2CO1 | – | – | – | – | –
Cc1ccc(-c2cc(C(=O)NCCCN3CCOCC3)c3ccccc3n2)cc1 | · | ? | – | ? | –
Cc1ccc2[nH]cc(CCNC(=O)/C=C/c3ccco3)c2c1 | – | ? | 28.2µM | ? | –
Cc1cccc(C)c1NC(=O)Nc1nnc([C@@H]2C[C@H](O)[C@@H](CO)O2)s1 | · | · | · | · | –
CCN(CC)CCn1c(-c2ccccc2)nc2c(N3CCOCC3)nc(C)nc21 | – | · | · | · | ·
Cc1cc(-n2c(C)cc(C(=O)CN3C(=O)NC4(CCCCC4)C3=O)c2C)no1 | – | – | – | 13µM | –
Cc1cc(-n2c(C)cc(C(=O)CN3C(=O)NC4(CCCCC4C)C3=O)c2C)no1 (centres undefined) | – | – | – | 2.3µM | –
Cc1ccc(C2c3c(-c4ccccc4O)n[nH]c3C(=O)N2CCc2ccccc2)cc1 (centres undefined) | · | · | – | · | -93.9
Cc1cccc(-n2c(C)cc(/C=C3\NC(=O)NC3=O)c2C)c1 | – | – | ? | – | –
COc1cc(NC2CCCCC2O)c2nc(-c3ccc(Cl)cc3)ccc2c1 (centres undefined) | ? | 1.85µM | – | 1.85µM | –
COC(=O)C1=C(C)N(Cc2ccco2)C(=O)/C1=C\c1ccc([N+](=O)[O-])cc1 | ? | – | 7.94µM | ? | –
CN(C[C@H](Cc1ccccc1)N(C[C@H](Cc1ccccc1)N(CCc1cc(C(F)(F)F)cc(C(F)(F)F)c1)N=O)N=O)N=O | – | 4.15µM | – | ? | –
c1ccc(N2CCN(c3c4c(nc5ncnn35)CCC4)CC2)cc1 | – | ? | – | – | -62
CN(C)c1ccnc(-c2ccccc2C(F)(F)F)n1 | – | · | · | · | ·
Cc1cc(/C=C2/NC(=O)NC2=O)c(C)n1C | ? | 4.65µM | 14.1µM | – | –
O=C(CN1C(=O)COc2ccccc2C1=O)c1ccc2c(c1)OCCO2 | · | – | – | – | –
Cc1c(/C(O)=C2\C(=O)C(=O)N(CCN(C)C)C2c2cccnc2)cnn1-c1ccccc1 (centres undefined) | – | ? | ? | – | –
SMILES | FBPA Giardia inh | Pf growth 96h | Sm TGR inh | Pf growth 48h | HCMV antiviral
CCC(C)[C@H](NC(=O)c1cc2cc(Cl)ccc2n1C)C(=O)N1CCC(C(=O)O)CC1 (some centres undefined) | – | – | – | – | -67.6
CC1CCN(S(=O)(=O)c2ccc3c(c2)C(=NO)c2cc(S(=O)(=O)N4CCC(C)CC4)ccc2-3)CC1 | – | 5.86µM | – | ? | -98.7
Cc1ccc(/C=C/C(=O)NCCc2cccc(Cl)c2)o1 | – | – | 2.51µM | – | –
CCOC(=O)N1CCN(S(=O)(=O)N2CCCC(C(=O)NCCCN3CC(C)CC(C)C3)C2)CC1 (centres undefined) | – | – | – | – | –
O=c1c(-c2cccc(Cl)c2)nc2cncnc2n1Cc1ccccc1Cl | – | · | · | · | ·
CN(C(=O)Cn1nc(C(=O)O)c2ccccc2c1=O)C1CCCCC1 | · | · | · | · | –
c1ccc(-n2nnnc2-c2cccc3ccccc23)cc1 | · | · | · | · | –
COC1C(O)C(C)OC(OC2CCC3(C)C(CCC4C3C(O)CC3(C)C(C5=CC(=O)OC5)CCC43O)C2)C1O (centres undefined) | · | · | · | · | -99
CC(C)C[C@@H](CN(C)N=O)N(C[C@H](Cc1ccccc1)N(CCc1ccccc1)N=O)N=O | – | ? | 39.8µM | ? | –
O=c1cc(-c2ccncc2)oc2c1ccc1ccccc12 | – | ? | – | ? | -79.2
CCCCC(=O)NC(N1CCCCC1)C(Cl)(Cl)Cl (centres undefined) | – | – | 11.2µM | – | –
CCOC(=O)c1c(-n2c(C)cc(C=O)c2C)sc2c1CCCC2 | – | ? | – | ? | –
CC1(C)C=C2C(=NN(c3ccccc3)C(N)=C2C#N)CO1 | 1.58µM | ? | – | – | –
O=C(Nc1ccc2oc(-c3cccnc3)nc2c1)c1ccc2c(c1)OCCO2 | – | ? | – | 8.28µM | –
CN(C)CCC1(c2ccccc2)CCN(C)C1=O (centres undefined) | · | · | · | · | –
CSC1=NCCN1C(=O)Cc1ccc(-c2ccccc2)cc1 | – | – | – | – | –

Screens from PubChem BioAssay.
